# PubChem BioAssay AID485360 (National Center for Advancing Translational Sciences (NCATS), 2010)
# Hit rate of the full screen: of about 230,000 compounds, about 1,500 (0.65%) were called active. Not shown: some 3% with an inconclusive outcome. Calls come from the whole dose curve; as a rule, active = well fitted inhibition curve with a large enough effect; inconclusive = small, poorly fitted or top-dose-only effect; inactive = no such curve, though single readings can be large or run the other way. Shown is part of a subset that was picked to be rich in actives. A call without a number means that no potency is given here.
# Molecular target: Lethal(3)malignant brain tumor-like protein 1 (Homo sapiens) (UniProt Q9Y468)
# Experiment: qHTS Assay for the Inhibitors of L3MBTL1; note: nearly all actives have a fitted effect of over 60% in size
# Details: AlphaScreen L3MBTL1–H3K9me1 peptide binding; series mostly up to 57.1 µM
# Description: The histone code is comprised of many post-translational modifications that occur mainly in histone tail peptides. The identity and location of these marks are read by a variety of histone binding proteins that are emerging as important regulators of cellular differentiation and development and are increasingly being implicated in numerous disease states. Small molecule probes that disrupt the interaction between histone binding proteins and chromatin would enable a systematic chemical biology study of proteins that read the histone code and could potentially reveal new targets for drug discovery. However, no such small molecules are known. This dearth of quality molecular probes can largely be attributed to the novelty of the target class and the lack of screening assays. This proposal details the development of the first high-throughput screening assay for the discovery of inhibitors of methyl-lysine binding proteins and how it can be be used to initiate a full-scale discovery effort for antagonists of histone binding proteins. Specifically, this work focuses on an AlphaScreen(tm)-based HTS assay for Malignant Brain Tumor (MBT) domain-containing proteins, which bind to the lower methylation states of lysine residues present in histone tail peptides.
# To each well, 2 uL of L3MBTL1 protein (final 50 nM) and 1 uL biotinylated histone peptide monomethylated at Lys9 [b-AHA-H3(1-15)K9me1] (final 75 nM) was added using a nanoliter dispenser. Formation of a protein-peptide complex proceeded at room temperature for 30 min. A Kalypsys pin-tool was employed to transfer 23 nL of library compound solution in DMSO to each well. Cefsulodin, found in a pilot screen of the LOPAC library to be a weak inhibitor of L3MBTL1 binding, was used as an intraplate control with a 16-point titration in duplicate. Following a 30 min incubation of the protein-peptide complex with compounds at room temperature, a mixture of 40 ug/mL each streptavidin-coated donor and nickel chelate acceptor AlphaScreen beads (final 10 ug/mL) was added in a 1 uL dispense for a final volume of 4 uL. Plates were incubated, protected from the light for 30 min at room temperature. Microplates were then be read on an EnVision multilabel plate reader using the 1,536 plate HTS AlphaScreen aperture (excitation time 80 ms, measurement time 240 ms).
# Potency is the fitted concentration of half-maximal effect.
# Chain of Lethal(3)malignant brain tumor-like protein 1 (Homo sapiens) (Q9Y468 whole entry, looked up): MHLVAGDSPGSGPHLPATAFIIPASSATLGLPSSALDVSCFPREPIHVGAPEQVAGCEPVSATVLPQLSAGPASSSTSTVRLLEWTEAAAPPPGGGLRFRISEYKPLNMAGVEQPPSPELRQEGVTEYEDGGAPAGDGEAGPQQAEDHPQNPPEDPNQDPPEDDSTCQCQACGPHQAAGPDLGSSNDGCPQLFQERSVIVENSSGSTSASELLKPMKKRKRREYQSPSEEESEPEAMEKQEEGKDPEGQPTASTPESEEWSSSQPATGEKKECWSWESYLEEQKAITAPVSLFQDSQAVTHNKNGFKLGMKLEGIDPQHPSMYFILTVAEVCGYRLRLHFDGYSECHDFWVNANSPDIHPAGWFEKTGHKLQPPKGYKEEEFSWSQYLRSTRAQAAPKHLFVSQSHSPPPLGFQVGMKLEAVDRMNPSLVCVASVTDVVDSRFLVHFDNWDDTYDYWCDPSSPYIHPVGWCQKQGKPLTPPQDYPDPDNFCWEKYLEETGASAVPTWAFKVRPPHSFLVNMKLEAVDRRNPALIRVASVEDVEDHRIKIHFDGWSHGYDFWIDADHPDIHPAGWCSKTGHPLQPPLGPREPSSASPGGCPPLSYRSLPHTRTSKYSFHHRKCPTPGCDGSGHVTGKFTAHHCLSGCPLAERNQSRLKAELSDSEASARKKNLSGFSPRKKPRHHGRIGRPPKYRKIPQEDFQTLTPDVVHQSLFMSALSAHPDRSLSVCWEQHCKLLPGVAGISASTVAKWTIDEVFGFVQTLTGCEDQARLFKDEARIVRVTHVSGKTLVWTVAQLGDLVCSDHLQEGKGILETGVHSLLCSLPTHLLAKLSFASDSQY
row,Structure (SMILES),Potency
1,C[C@]12CCC3C(CC[C@H]4C[C@@H](O)CC[C@]34C)C1C[C@@H](O)[C@H]2O (stereo not given in full),inactive
2,Cc1cc(/C=C2/C(=O)NC(=O)N(Cc3ccco3)C2=O)c(C)n1-c1ccc(C(=O)O)cc1,15.8 µM (active)
3,CCN(CC)C(=O)Oc1ccc(NC(=O)N2CCOCC2)cc1,inactive
4,CN(C)C(=O)Oc1ccc(NC(=O)N2CCOCC2)cc1,inactive
5,COC(=O)C1=C(c2ccc3ccccc3c2)C[C@@H]2CC[C@H]1N2C(=O)NCCO,inactive
6,Cn1cc(C(=O)OCC(=O)N2CCCC2)c2ccccc21,inactive
7,Cc1ccc(-n2c(C)cc(/C=C3\C(=O)NC(=O)N(C)C3=O)c2C)cc1C,inactive
8,COC(=O)C1=C(c2ccc(C(C)=O)cc2)C[C@@H]2CC[C@H]1N2C(=O)NCCNC(C)=O,inactive
9,Cc1c(Oc2cc(NN3CCCCC3)c([N+](=O)[O-])cc2[N+](=O)[O-])cccc1[N+](=O)[O-],inactive
10,COC(=O)[C@@H]1C(OC(=O)c2ccccc2)CC2CCC1N2C (stereo not given in full),inactive
11,Cc1cccc(N2C(=O)NC(=O)/C(=C\c3cnn(-c4ccccc4)c3)C2=O)c1,inactive
12,COc1cccc(N2C(=O)NC(=O)/C(=C\c3ccc([N+](=O)[O-])s3)C2=O)c1,20 µM (active)
13,O=C1NC(=O)N(c2ccccc2)C(=O)/C1=C/c1ccc([N+](=O)[O-])s1,17.8 µM (active)
14,COCCNC(=O)CN1C2CCC1CC(O)(c1cccnc1)C2 (stereo not given),inactive
15,O=C(c1ccccc1[N+](=O)[O-])N1CCC2(CC1)OCCO2,inactive
16,Cc1ccnc(-n2c(C)cc(/C=C3\C(=O)NC(=S)N(C)C3=O)c2C)c1,inactive
17,COC(=O)C1=C(c2ccc(F)cc2OCc2ccccc2)C[C@@H]2CC[C@H]1N2C(=O)NCc1ccc(OC)c(OC)c1,inactive
18,Cc1c(C(=O)O)cccc1-n1c(C)cc(/C=C2\C(=O)NC(=O)N(c3ccc4c(c3)OCO4)C2=O)c1C,14.1 µM (active)
19,CCN(CC)c1ccc([N+](=O)[O-])c2cccnc12,10 µM (active)
20,O=c1[nH]c(O)c(C=Nc2cc(F)cc(F)c2)c(=O)[nH]1,inactive
21,O=C(NC(=S)N1C[C@H]2C[C@H](C1)c1cccc(=O)n1C2)c1ccc(F)cc1,inactive
22,Cc1nc2ccccc2c(=O)n1-c1ccc(Cl)cc1Cl,inactive
23,O=C(OCC1O[C@@H](OC(=O)c2cc(O)c(O)c(O)c2)[C@@H](OC(=O)c2cc(O)c(O)c(O)c2)[C@@H](OC(=O)c2cc(O)c(O)c(O)c2)[C@@H]1OC(=O)c1cc(O)c(O)c(O)c1)c1cc(O)c(O)c(O)c1 (stereo not given in full),0.178 µM (active)
24,Cc1ccccc1N1C(=O)NC(=O)/C(=C\c2cc(C)n(C)c2C)C1=O,inactive
25,CN(C)CCN(CC1CCCN(Cc2ccccc2F)C1)C(=O)Cc1ccc(F)c(F)c1 (stereo not given),inactive
26,Oc1ccc2c3c1OC1[C@H](O)CC[C@@]4(O)[C@@H](C2)N(CC2CC2)CC[C@]314 (stereo not given in full),inactive
27,O=C1NC(=O)N(c2ccc(F)cc2)C(=O)/C1=C/c1ccc2c(c1)CCCN2Cc1ccccc1,inactive
28,COC(=O)C1=C(c2ccc(F)cc2F)C[C@@H]2CC[C@H]1N2C(=O)NC1CC1,inactive
29,COc1ccc(-c2nn(CCC#N)cc2C(=O)Nc2ccc(C(C)=O)cc2)cc1,inactive
30,COC(=O)C1=C(c2ccc(Cl)c(C(F)(F)F)c2)C[C@@H]2CC[C@H]1N2C(=O)NC1CC1,inactive
